Results on 60 molecules are retold here after PubChem BioAssay AID449762 (Southern Research Specialized Biocontainment Screening …, 2010).

About 1,900 (0.58%) of roughly 330,000 compounds were called active. About 4% were inconclusive and are not listed. No stated cut-off is given here; in the data, inconclusive means inhibition above about 70% without an active follow-up result; inactive means below that. A selection follows. Measured potencies and affinities stand elsewhere.

The assay is described as follows: M. tuberculosis growth inhibition, HTS (AID 449762).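 Further: bacterial growth assessed after seven days of incubation.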 Conditions: M. tuberculosis H37Rv growth inhibition, 7H9 media; at 25 µM; hits give high values.
For the molecule `COCCn1c(=NC(=O)c2cc(Cl)sc2Cl)sc2cc(S(N)(=O)=O)ccc21`, the inhibition (in general, the drop in the measured response relative to a control, in per cent) is -0.08% (inactive).
For `C=CCn1c(=NC(=O)c2cc(Cl)sc2Cl)sc2cc(S(N)(=O)=O)ccc21` the value was -3.02% (inactive); for `Oc1ccccc1CN1CCN(C(O)(c2ccccc2)c2ccccc2)CC1`, 12.9% (inactive); for `N/C(=N\OC(=O)c1cc(Cl)ccc1Cl)c1ccccn1`, 30% (inactive).
As for `COc1cc(OC)c(C(=O)O/N=C(\N)c2ccccn2)cc1OC`, the inhibition is 7.81% (inactive).
For `C=CC[C@@H](CC(=O)N[C@@H](CO)Cc1ccccc1)C(=O)N[C@H](COC(=O)[C@@H](CC=C)Cc1ccc(F)cc1)C(C)(C)C` the value was -11% (inactive); for `CCc1ccc(/C=C2/C(=O)N(c3ccccc3)C(=S)N2CC(=O)OC)s1`, 10.2% (inactive).
For `CCc1ccc(/C=C2/C(=O)N(CC)C(=S)N2C)s1` the value was 12.3% (inactive); for `O=c1cc(CSc2ccc([N+](=O)[O-])cc2)nc2sccn12`, -11.9% (inactive).
For `O=C(NCCCN1CCCC1)c1cc2c(Cl)nc3ccccc3c2s1`, the inhibition was 9.47% (inactive).
Regarding `CCN(CC)CCCNC(=O)c1cc2c(Cl)nc3ccccc3c2s1`, the inhibition is 5.92% (inactive).
`O=[N+]([O-])c1ccc(C(=S)N2CCN(Cc3ccccc3)CC2)cc1`: the inhibition is 6.67% (inactive).
Turning to `CCCCOC(=O)Nc1ccc(S(=O)(=O)Nc2nc(C)cc(C)n2)cc1`, the inhibition was 0.81% (inactive).
To `CCCCOC(=O)Nc1ccc(S(=O)(=O)Nc2cc(C)nc(C)n2)cc1` belongs 50.1% (inactive); to `O=C(CSC(=S)N1CCCCC1)c1ccccc1`, 69.2% (inactive); to `O=c1c(-c2ccc(O)cc2)coc2cc(O)ccc12`, 3.16% (inactive).
Consider `Cc1oc2cc(O)ccc2c(=O)c1-c1cnn(-c2ccccc2)c1`, for which the inhibition was -3.21% (inactive).
To `CCc1ccc(-c2cc(C(=O)Nc3c(C)n(C)n(-c4ccccc4)c3=O)c3ccccc3n2)s1` belongs 5.93% (inactive); to `Cc1[nH]n(-c2ccccc2)c(=O)c1/C=N/N(c1ccccc1)c1ccccc1`, 62.4% (inactive).
For `CCCC(=O)N/C(N)=N/c1nc(C)c2cc(C)ccc2n1` the value was 45.9% (inactive); for `Cc1cc2nc(/N=C(\N)NC(=O)N3c4ccccc4Sc4ccccc43)nc(C)c2cc1C`, -0.79% (inactive); for `CCC(=O)N/C(N)=N/c1nc(C)c2cc(C)c(C)cc2n1`, 7.41% (inactive).
For `Cc1ccc2nc(N=C(N)N)nc(C)c2c1` the value was 12.5% (inactive); for `COc1ccc(C(=O)Nc2cnccn2)cc1[N+](=O)[O-]`, -6.82% (inactive); for `O=C(CCN1C(=O)c2ccccc2C1=O)Nc1nc2ccccc2s1`, 10.8% (inactive).
For the molecule `NC(=O)[C@@H]1CC2(CC(c3cccc(NC(=O)[C@H]4CCC(=O)N4)c3)=NO2)CN1C(=O)COc1ccc(Cl)cc1` (stereo not given in full), the inhibition was 0.87% (inactive).
`Cc1cccc(C(=O)Nc2cccc3cccnc23)c1`: the inhibition was 25.4% (inactive).
For `O=C(CSCc1ccccc1Cl)Nc1c[nH]c(=O)[nH]c1=O`, the inhibition was 1.55% (inactive).
To `Cn1c(NCC(O)c2ccccc2)nc2c1c(=O)n(Cc1ccc(Cl)cc1)c(=O)n2C` (stereo not given) belongs 48.9% (inactive); to `CC(O)CNc1nc2c(c(=O)n(Cc3ccc(Cl)c(Cl)c3)c(=O)n2C)n1C` (stereo not given), 6.85% (inactive); to `CCOC(=O)c1ccc(COC(=O)CNC(=O)CNC(=O)Cc2ccccc2)cc1`, -12.4% (inactive).
To `COc1cc(OC)c(NC(=O)CCCNC(=O)Cn2cnc3sc(C)c(C)c3c2=O)cc1Cl` belongs -3.56% (inactive); to `CCN(CC(=O)Nc1ccc(NC(C)=O)cc1)C(=O)c1ccccc1SCC(=O)N1CCCC1`, 6.02% (inactive); to `O=C(NCCOc1ccccc1F)c1cccc(S(=O)(=O)N2CCN(c3ccccc3)CC2)c1`, 4.44% (inactive).
For `c1ccc(-c2ccc3ccccc3n2)cc1` the value was -0.21% (inactive); for `c1ccc2nc(-c3ccncc3)ccc2c1`, -14.1% (inactive); for `Cc1cc(C)c(C#N)c(SCC(=O)c2cc(C)n(CCc3ccccc3)c2C)n1`, -0.68% (inactive).
As for `O=C(NCCCN1CCOCC1)c1ccc(Sc2ccc(F)cc2)c([N+](=O)[O-])c1`, the inhibition is -0.04% (inactive).
To `COc1ccc(NC(=O)CNC(=O)C2CCCCC2)cc1` belongs 13.5% (inactive); to `NS(=O)(=O)c1ccc(NC(=O)CSC2CCCCC2)cc1`, -6.63% (inactive).
For `CCC(C)NC(=O)CN1C(=O)NC2(CCOc3ccccc32)C1=O` (stereo not given), the inhibition is 7.03% (inactive).
On to `CC(C)C1(C(C)C)OC(=O)c2ccccc21`, for which the inhibition was 0.62% (inactive).
For `CCCn1ncc(CN2CCC(Cc3cccc(F)c3)(C(=O)OCC)CC2)c1C` the value was -1.6% (inactive); for `COc1ccc(OCC(O)Cn2c(=N)n(Cc3ccccc3)c3ccccc32)cc1` (stereo not given), 26.5% (inactive); for `N=c1n(Cc2ccccc2)c2ccccc2n1CC(O)COc1ccccc1` (stereo not given), 14.3% (inactive).
To `CSCC(=O)N1CCCC(CNC(=O)c2ccc(-c3ccccc3)cc2)C1` (stereo not given) belongs 3.04% (inactive).
To `CC(=O)CCC(=O)N1CCCC(CNC(=O)c2ccc(-c3ccccc3)cc2)C1` (stereo not given) belongs -4.64% (inactive).
For `CC(C)(C)OC(=O)C[C@H]1C/C=C\C[C@H](CC(=O)NCCO)C(=O)NC[C@H](c2ccccc2)OC1=O`, the inhibition is -2.46% (inactive).
To `COc1cccc(N(C(=O)CNC(=O)c2ccco2)C(C(=O)NC2CCCC2)c2ccncc2)c1` (stereo not given) belongs 0.28% (inactive); to `O=C(O)CCCn1cc(NC(=O)COc2ccccc2)cn1`, 1.85% (inactive).
To `Clc1ccc(SCCn2ccnc2)cc1` belongs -6.09% (inactive); to `O=C(Cc1ccc(Cl)cc1)NCCCn1ccnc1`, 0.59% (inactive); to `CCNCCNC(=O)c1c(O)c2c([nH]c1=O)CCCC2`, -0.1% (inactive).
For `Cc1nn(Cc2ccc(Cl)cc2Cl)c(C)c1NC(=O)CCl` the value was 70.1% (inactive); for `Cc1ccc(CCNC(=O)C2CC(c3cccc(F)c3)=NO2)cc1` (stereo not given), 0.56% (inactive); for `C=CCOc1ccc(CNc2nccs2)cc1OC`, -5.03% (inactive).
As for `C=CCOc1c(Cl)cc(CNc2nccs2)cc1OC`, the inhibition was 56.1% (inactive).
To `CCCOc1ccc(C(=O)N/N=C/c2c[nH]c3ccc(Br)cc23)cc1` belongs 1.55% (inactive); to `Cc1cc(Nc2ccccc2)c2c([N+](=O)[O-])cc(C)c(C)c2n1`, 6.4% (inactive).
For `COc1ccccc1Nc1cc(C)nc2c(C)ccc([N+](=O)[O-])c12` the value was -0.28% (inactive).
